# Laboratory results taken from PubChem BioAssay (Tox21).
# Unmarked numbers belong to inactive results. Inconclusive results are not listed. A call without a number means that no potency is given here. Activity calls are given as the source filed them. Unless noted, the call rests on the fitted dose curve; in most records, active means well fitted curve in the direction sought with a large enough effect in the repeat runs; inconclusive means weak or mixed curves; inactive means no such curve, though single readings can be large; an effect the other way counts as inactive or inconclusive.
# Assays:
# [1] = biological target: Thyrotropin receptor (Homo sapiens) (UniProt P16473); assay: qHTS assay to identify small molecule agonists of the thyroid stimulating hormone receptor (TSHR) signaling pathway (AID 1224843; calls by dose curve; further: nearly all actives have a fitted effect of over 45% in size)
# Procedure, shortened: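 TSHR-expressing HEK293 cells (800 per well) were exposed to compounds for 30 min at room temperature. cAMP was then detected by HTRF competition with cAMP-d2 and anti-cAMP cryptate, read after 1 h at room temperature. Fifteen concentrations, triplicate.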
# [2] = qHTS assay to identify small molecule agonists of the hypoxia (HIF-1) signaling pathway - cell viability counter screen (AID 1224844; calls by dose curve; further: nearly all actives have a fitted effect of over 50% in size; further: potency means the concentration at half of the fitted maximal effect)
# Procedure, shortened: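 HRE-bla ME-180 cells in medium with 0.5% dialyzed FBS were preincubated 5 hrs at 37C, exposed to compounds for 17 hrs, then viability was read as CellTiter-Glo luminescence after 30 min at room temperature, in the reporter wells.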
# [3] = qHTS assay to identify small molecule agonists of the hypoxia (HIF-1) signaling pathway (AID 1224846; active means well fitted activation curve with a large enough effect in the signal ratio in the repeat runs, not every such curve was filed as active; the % refers to the signal ratio)
# Procedure, shortened: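 HRE-bla ME-180 cells (beta-lactamase reporter under hypoxia response element) were plated at 2,000 cells/well in medium with 0.5% dialyzed FBS, rested 5 hrs, then given compounds in DMSO for 17 hrs at 37C, 5% CO2. Reporter induction was read with CCF4-AM FRET substrate.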
# [4] = qHTS assay to identify small molecule agonists of H2AX - cell viability counter screen (AID 1224847; calls by dose curve; further: top concentration of the series differs between compounds; nearly all actives have a fitted effect of over 30% in size)
# Procedure, shortened: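 After overnight plating of 1000 CHO-K1 cells per well, a 15-concentration compound series was applied for 3 hr at 37C. Luminescence from CellTiter-Glo, read following 30 min at room temperature, reflected cell viability.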
# [5] = qHTS assay to identify small molecule antagonists of the estrogen related receptor (ERR) signaling pathway from Tox21 library (AID 1224848); further: nearly all actives have a fitted effect of over 50% in size
# Procedure, shortened: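 Cells: ERR line, 2,000/well; 6 h preincubation 37 C/5% CO2. Cpd in DMSO via pin tool; 18 h, 37 C. ONE-Glo, 30 min RT, luminescence.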
# [6] = qHTS assay to identify small molecule agonists of the estrogen related receptor (ERR) signaling pathway from Tox21 library (AID 1224849; calls by dose curve; further: nearly all actives have a fitted effect of over 15% in size); conditions: ERR reporter cell line, ONE-Glo luciferase, 18 h; at 92.4 µM (top of the series) unless noted
# Procedure, shortened: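 ERR reporter cell line (NTP) seeded, rested 6 h at 37 C/5% CO2, then pinned with Tox21 compounds in DMSO. After 18 h at 37 C, ONE-Glo luciferase luminescence was read following 30 min at room temperature.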
# [7] = qHTS RealTime-Glo MT Cell Viability Assay in HepG2 cells - 24 hour (AID 1224867); further: nearly all actives have a fitted effect of over 50% in size
# Procedure, shortened: (§1)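 Tox21 10K library screened in qHTS format on HepG2 cells carrying RealTime-Glo reagents. Compounds were added after a 5 h preincubation, and the luminescent signal from continuous culture was measured repeatedly during 40 h treatment.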
# [8] = qHTS RealTime-Glo MT Cell Viability Assay in HEK293 cells - 32 hour (AID 1224868); further: top concentration of the series differs between compounds; nearly all actives have a fitted effect of over 50% in size
# Procedure, shortened: (§2)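 Luminescence generated by NanoLuc from substrate produced by living HEK293 cells served as the viability signal. Each value reflects the reading at its stated time point during continuous 40 h compound exposure at 37 C.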
# [9] = A CellTox Green Cytotoxicity Assay to monitor cytotoxicity in HEK293 cells - 0 hour (AID 1224869); further: nearly all actives have a fitted effect of over 50% in size
# Procedure, shortened: (§3)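 HEK293 cells premixed with CellTox Green dye were seeded at 600 cells/well and left 5 h at 37 C/5% CO2 before pin transfer of 23 nL compound in DMSO. Fluorescence from dye bound to dead-cell DNA was read during 40 h treatment.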
# [10] = qHTS RealTime-Glo MT Cell Viability Assay in HepG2 cells - 40 hour (AID 1224870); further: nearly all actives have a fitted effect of over 50% in size
# Procedure, shortened: (§4)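 HepG2 cells mixed with RealTime-Glo MT reagents (NanoLuc plus cell-permeant prosubstrate) were seeded at 600 cells/well, incubated 5 h at 37 C/5% CO2, then pinned with compounds in DMSO; nonlytic luminescence tracked viability during 40 h treatment.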
# [11] = A CellTox Green Cytotoxicity Assay to monitor cytotoxicity in HEK293 cells - 40 hour (AID 1224871); further: nearly all actives have a fitted effect of over 45% in size
# Procedure, shortened: as §3
# [12] = qHTS RealTime-Glo MT Cell Viability Assay in HEK293 cells - 16 hour (AID 1224872)
# Procedure, shortened: as §2
# [13] = qHTS RealTime-Glo MT Cell Viability Assay in HepG2 cells - 8 hour (AID 1224873); further: nearly all actives have a fitted effect of over 55% in size
# Procedure, shortened: as §4
# [14] = qHTS RealTime-Glo MT Cell Viability Assay in HEK293 cells - 40 hour (AID 1224874); conditions: RealTime-Glo luminescence; max response: stronger effect = lower value; further: nearly all actives have a fitted effect of over 50% in size
# Procedure, shortened: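 HEK293 cells mixed with RealTime-Glo reagents (NanoLuc plus cell-permeant prosubstrate) at 600 cells/well, preincubated 5 h at 37 C/5% CO2, then given 23 nL compound in DMSO. Nonlytic luminescence from viable cells was read at 0, 8, 16, 24, 32 and 40 h.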
# [15] = A CellTox Green Cytotoxicity Assay to monitor cytotoxicity in HEK293 cells - 24 hour (AID 1224875); further: nearly all actives have a fitted effect of over 45% in size
# Procedure, shortened: as §3
# [16] = A CellTox Green Cytotoxicity Assay to monitor cytotoxicity in HepG2 cells - 16 hour (AID 1224876); further: nearly all actives have a fitted effect of over 45% in size
# Procedure, shortened: (§5)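 HepG2 cells were seeded together with the CellTox Green dye at 600 cells/well, left 5 h at 37 C/5% CO2, then given compounds in DMSO. Fluorescence from dye bound to dead-cell DNA was read repeatedly over 40 h of treatment at 37 C.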
# [17] = qHTS RealTime-Glo MT Cell Viability Assay in HepG2 cells - 32 hour (AID 1224877); further: nearly all actives have a fitted effect of over 55% in size
# Procedure, shortened: as §1
# [18] = A CellTox Green Cytotoxicity Assay to monitor cytotoxicity in HepG2 cells - 24 hour (AID 1224878); further: nearly all actives have a fitted effect of over 45% in size
# Procedure, shortened: as §5
# [19] = A CellTox Green Cytotoxicity Assay to monitor cytotoxicity in HepG2 cells - 40 hour (AID 1224879); further: nearly all actives have a fitted effect of over 40% in size; further: potency means the concentration at half of the fitted maximal effect
# Procedure, shortened: as §5
# [20] = qHTS assay to identify small molecule agonists of H2AX (AID 1224845; active means well fitted activation curve with a large enough effect in the signal ratio in the repeat runs, not every such curve was filed as active; the % refers to the signal ratio)
# Procedure, shortened: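 Wild-type CHO-K1 cells plated overnight, then exposed 3 hr at 37C to compounds at 15 concentrations (0.76% DMSO). Lysed, then HTRF anti-pH2AX(S139)-cryptate/anti-H2AX-d2 detection after 24 hr at room temperature; emissions 665 and 620 nm.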
# Thyrotropin receptor (Homo sapiens), sequence (P16473 whole entry, looked up): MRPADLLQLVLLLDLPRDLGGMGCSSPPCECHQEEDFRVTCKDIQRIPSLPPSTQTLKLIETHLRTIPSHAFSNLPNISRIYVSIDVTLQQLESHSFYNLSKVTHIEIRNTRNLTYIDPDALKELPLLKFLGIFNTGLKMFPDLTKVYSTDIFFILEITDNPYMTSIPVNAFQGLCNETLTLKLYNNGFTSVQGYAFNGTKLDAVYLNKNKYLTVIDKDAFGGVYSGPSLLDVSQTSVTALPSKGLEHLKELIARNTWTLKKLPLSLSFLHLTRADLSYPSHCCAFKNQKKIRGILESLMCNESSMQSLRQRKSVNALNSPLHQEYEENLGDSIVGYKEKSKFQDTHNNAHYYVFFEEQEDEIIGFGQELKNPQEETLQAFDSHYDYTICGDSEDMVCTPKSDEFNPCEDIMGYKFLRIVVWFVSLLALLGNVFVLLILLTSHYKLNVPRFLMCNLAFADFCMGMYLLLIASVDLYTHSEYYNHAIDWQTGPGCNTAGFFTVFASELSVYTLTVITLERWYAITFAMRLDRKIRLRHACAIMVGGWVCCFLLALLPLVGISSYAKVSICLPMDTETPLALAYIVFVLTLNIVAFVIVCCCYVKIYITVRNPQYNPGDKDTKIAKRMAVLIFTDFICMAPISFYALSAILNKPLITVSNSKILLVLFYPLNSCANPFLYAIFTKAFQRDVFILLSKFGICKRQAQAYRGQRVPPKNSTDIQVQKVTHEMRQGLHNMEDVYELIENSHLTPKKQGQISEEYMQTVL
Compound,outcome [1],Potency [2],outcome [3],Potency [4],Potency [5],"activity change, positive = activation [6]",outcome [7],Potency [8],Potency [9],Potency [10],Potency [11],Potency [12],outcome [13],max response [14] [%],Potency [15],Potency [16],Potency [17],Potency [18],Potency [19],outcome [20]
CNc1ncnc2nc[nH]c12,inactive,inactive,inactive,inactive,inactive,1.91%,inactive,inactive,inactive,inactive,inactive,inactive,inactive,3.96,inactive,inactive,inactive,inactive,inactive,
Cc1cc(C)cc(OCC2CNC(=O)O2)c1 (stereo unspecified),inactive,inactive,,inactive,,,inactive,inactive,inactive,inactive,inactive,inactive,inactive,2.49,inactive,inactive,inactive,inactive,inactive,inactive
CC1(C)OC(=O)Nc2ccc(Br)cc21,inactive,inactive,,inactive,,,inactive,inactive,inactive,inactive,inactive,inactive,inactive,0.0036,,inactive,inactive,inactive,inactive,inactive
CCN1CCCC1CNC(=O)c1cc(S(N)(=O)=O)ccc1OC (stereo unspecified),inactive,17.4 µM (active),,inactive,,,inactive,,inactive,inactive,inactive,,inactive,,inactive,inactive,inactive,inactive,43.6 µM (active),inactive
CSc1ccc(C=O)cc1,inactive,inactive,,inactive,,,inactive,,inactive,inactive,inactive,,inactive,0.555,inactive,inactive,inactive,inactive,inactive,inactive
COc1cccc(Br)c1,inactive,inactive,,inactive,inactive,0.21%,inactive,,inactive,inactive,inactive,inactive,inactive,-10,inactive,,inactive,,,inactive
CC(C)c1ccc2oc3nc(N)c(C(=O)O)cc3c(=O)c2c1,inactive,inactive,inactive,inactive,inactive,105% [at 42.5 µM] (active),inactive,inactive,inactive,inactive,inactive,inactive,inactive,13,inactive,inactive,inactive,inactive,inactive,
CC(C)c1cccc(O)c1,inactive,inactive,,,inactive,1.69%,inactive,inactive,inactive,inactive,inactive,inactive,inactive,1.56,inactive,inactive,inactive,,,inactive
